Measurements reported in PubChem BioAssay (NCI).
About 83,000 compounds went through this panel and 20% of them were active in at least one assay; those are over-represented in the sample as a whole.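 Method: cells in 96-well plates; compound added at one concentration; 48 h incubation; percent growth measured; values under 10 scored active.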 Unmarked numbers belong to inactive results. Activity calls are given as the source filed them.

Key:
Assay in all cases: NCI-60 one-dose screen, 48 h (100 = growth as untreated, 0 = no growth, -100 = all killed)
Conditions in all cases: 10 µM
HCT-15 colon = test system: HCT-15 colon
HT29 colon = test system: HT29 colon
SNB-75 CNS = test system: SNB-75 CNS
SNB-19 CNS = test system: SNB-19 CNS
U251 CNS = test system: U251 CNS
PC-3 prostate = test system: PC-3 prostate
SK-MEL-5 melanoma = test system: SK-MEL-5 melanoma
UACC-62 melanoma = test system: UACC-62 melanoma
LOX IMVI melanoma = test system: LOX IMVI melanoma
SK-MEL-28 melanoma = test system: SK-MEL-28 melanoma
SK-MEL-2 melanoma = test system: SK-MEL-2 melanoma
SN12C renal = test system: SN12C renal
UO-31 renal = test system: UO-31 renal
TK-10 renal = test system: TK-10 renal
ACHN renal = test system: ACHN renal
CAKI-1 renal = test system: CAKI-1 renal
A498 renal = test system: A498 renal
CCRF-CEM leukemia = test system: CCRF-CEM leukemia
MOLT-4 leukemia = test system: MOLT-4 leukemia
EKVX NSCLC = test system: EKVX NSCLC

SMILES	growth (HCT-15 colon)	growth (HT29 colon)	growth (SNB-75 CNS)	growth (SNB-19 CNS) [%]	growth (U251 CNS)	growth (PC-3 prostate)	growth (SK-MEL-5 melanoma)	growth (UACC-62 melanoma)	growth (LOX IMVI melanoma)	growth (SK-MEL-28 melanoma)	growth (SK-MEL-2 melanoma)	growth (SN12C renal) [%]	growth (UO-31 renal)	growth (TK-10 renal) [%]	growth (ACHN renal)	growth (CAKI-1 renal) [%]	growth (A498 renal)	growth (CCRF-CEM leukemia)	growth (MOLT-4 leukemia)	growth (EKVX NSCLC)
CCc1nn2c(-c3ccccc3)c(-c3cc(OC)c(OC)c(OC)c3)nc2s1	72.9%	74.5%	45.9%	85.3	98.8%	71.4%	71.9%	71.8%	88.2%	29.5%	37.9%	88.1	57.6%	82.2	85.8%	69.4	62.5%	70.9%	72.4%	
CCCCCc1cc[n+](CC(=O)c2ccc(Cl)cc2)cc1	98.5%	64.7%	84.4%	96.7	97.8%	85.7%	94.9%	82.8%	87.4%	101%	109%		91.2%		99%	92.5	63.1%	102%	92.7%	93.1%
CC(C)c1[nH]nc2c(NCc3ccc(-c4ccccn4)cc3)nc(SCCN)nc12	7.24% (active)	-24.2% (active)	-78.5% (active)	12.2	5.64% (active)	-0.489% (active)	-38.6% (active)	-10.2% (active)	-18.5% (active)	-13.8% (active)	-82.1% (active)		0.673% (active)		6.26% (active)	25.6	-69.5% (active)	-0.568% (active)	-0.423% (active)	1.6% (active)
COc1ccc(-c2cc(/C=C3\C(=O)Nc4cc(Cl)ccc43)[nH]n2)cc1OC	51.2%	32.2%	47.1%	87	75.7%	58.5%	64.8%	56.9%	52.9%	74.6%	58.7%	70.5	74.6%	92.7	84.3%	63.9	65.3%	54.2%	75%	
O=C(Nc1cccc(F)c1)Nc1cccc(Cl)c1	82.9%	90.9%	89.1%	99.9	90.5%	65.5%	91.5%	77.1%	106%	98.9%	101%	87.4	87.1%	116	88.1%	88.8	36.7%	84.4%	4.94% (active)	
COc1cc(-c2nc3ccccc3[nH]2)ccc1OCC(=O)N=Nc1c(O)[nH]c2ccccc12	99.4%	91.5%	98.1%	98.4	32.1%	64%	68.9%	94.9%	83.4%	101%	103%	83.2	89.3%	136	101%	94.2	95.2%	-25.3% (active)	65.9%	
N#Cc1c(-c2ccccc2)nc(SCC(=O)N2CCOCC2)[nH]c1=O	103%	106%	61.4%	111	105%	98.1%	102%	100%	91.9%	114%	107%	99.1	71.9%	110	98.5%	94.1	93.5%	95.1%	83.5%	
O=C1/C(=C/c2ccc(O)cc2)CSc2ccc(Cl)cc21	53.9%	69.3%	93.8%	88.4	74.8%	58.9%	80.9%	71.8%	49.3%	107%	97.8%	81.5	73.1%	103	88.9%	79.9	99.5%	12.4%	22.3%	
Cc1cnc(C=O)c2cccc([N+](=O)[O-])c12	70.7%	79.1%	69.6%	99.2	91.9%	79.9%	95.5%	103%	72.1%	111%	102%	86.8	43.5%	108	85.8%	86.3	106%	11.5%	61%	
